According to PubChem BioAssay (Tox21):
Results filed as inconclusive are left out. A call without a number means that no potency is given here. The source holds several records for some structures; these can differ, active in one and inactive in another. Active and inactive are the calls of the source. The call rests on the fitted dose curve.

Biological target: Acetylcholinesterase (Homo sapiens) (UniProt P22303)
Assay: Acetylcholinesterase (AChE) small molecule antagonists: fluorescence cell-based qHTS assay (AID 1347398); further: nearly all actives have a fitted effect of over 50% in size
Details: SH-SY5Y cells; Potency: AChE activity; outcome: AChE activity; series mostly up to 115 µM
Source text: National Center for Advancing Translational Sciences [NCATS]
Division of Preclinical Innovation [DPI]
U.S. Environmental Protection Agency [EPA]
National Institutes of Environmental Health Sciences [NIEHS]
National Toxicology Program [NTP]
U.S. Food and Drug Administration [FDA]
Acetylcholinesterase (AChE) is the primary cholinesterase in the body that hydrolyzes a key neurotransmitter, acetylcholine. Inhibition of AChE activity can lead to neurotoxicity. Known inhibitors of AChE include organophosphorous pesticides (OP), chemical warfare agents, drugs, and various phytochemicals.
A homogenous cell-based assay using Amplitetrade mark Fluorimetric Acetylcholinesterase Assay Kit *Green Fluorescence* (AAT Bioquest, Sunnyvale, CA) was used to evaluate the chemicals in the Tox21 10K library that inhibit AChE activity. The assay uses Thiolite Green to quantify the thiocholine produced from the hydrolysis of acetylthiocholine by AChE from the SH-SY5Y cells. AChE can hydrolyze acetylthiocholine to create thiocholine. Thiolite Green is fluorescent when reacting with thiocholine. It has spectral properties similar to those of fluorescein. The fluorescence intensity of Thiolite Green is used to measure AChE activity. Its signal can be easily read by a fluorescence microplate reader at Ex/Em = 490/520 nm.
Tox21 Assay Protocol Summary:
For cell-based AChE assay, 2,000 SH-SY5Y cells in 4 uL/well were dispensed into black, clear-bottom 1536-well plates using a Multidrop Combi (Thermo Scientific) dispenser. The assay plates were incubated overnight at 37 C to allow cells to attach to the wells, followed by the transfer of 23 nL compound or DMSO (vehicle control) by a Pintool station (Wako Automation, CA). The plates were incubated for 30 min at 37 C and 5% CO2, followed by the addition of 4 uL of detection cocktail solution (ThioliteGreen, acetylthiocholine) into each well using Flying Reagent Dispenser (Beckman Coulter, CA) and then following 40 min incubation at room temperature. Fluorescent intensity (Ex/Em = 490/520 nm) was measured using an Envision plate reader (PerkinElmer, MA).
Potency means the concentration at half of the fitted maximal effect.

Sequence of Acetylcholinesterase (Homo sapiens) (P22303 whole entry, looked up): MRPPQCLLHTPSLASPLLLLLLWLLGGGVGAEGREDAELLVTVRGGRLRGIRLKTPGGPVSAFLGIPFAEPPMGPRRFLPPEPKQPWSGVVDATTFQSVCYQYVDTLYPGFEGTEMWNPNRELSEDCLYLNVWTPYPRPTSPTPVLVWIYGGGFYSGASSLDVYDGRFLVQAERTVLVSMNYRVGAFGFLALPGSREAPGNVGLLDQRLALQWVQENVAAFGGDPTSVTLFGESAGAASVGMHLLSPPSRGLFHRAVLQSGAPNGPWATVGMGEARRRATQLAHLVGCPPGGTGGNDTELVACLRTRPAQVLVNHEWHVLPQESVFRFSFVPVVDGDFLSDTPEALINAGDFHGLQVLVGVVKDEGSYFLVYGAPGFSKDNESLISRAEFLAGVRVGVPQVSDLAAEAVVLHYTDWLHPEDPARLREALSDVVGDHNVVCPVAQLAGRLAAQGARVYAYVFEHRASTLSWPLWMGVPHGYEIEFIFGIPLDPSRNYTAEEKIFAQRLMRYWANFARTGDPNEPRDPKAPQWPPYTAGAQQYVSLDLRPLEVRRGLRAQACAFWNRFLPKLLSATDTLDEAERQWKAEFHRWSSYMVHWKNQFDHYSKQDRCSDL

Row | Structure (SMILES) | Potency | activity change, negative = inhibition
1 | CN(C)CCCN(C)CCCN(C)C | inactive | –
2 | O=C(OCCCCCCOC(=O)c1ccccc1)c1ccccc1 | inactive | –
3 | Cc1cc(N)no1 | inactive | –
4 | CCCCCCCCC1CO1 (stereo not given) | inactive | –
5 | C[C@]12CCC(=O)C=C1CC[C@@H]1[C@@H]2[C@@H](O)C[C@@]2(C)[C@H]1CC[C@]2(O)C(=O)COC(=O)CCC(=O)O | inactive | –
6 | CCc1oc2ccccc2c1C(=O)c1cc(I)c(O)c(I)c1 | inactive | –
7 | O=C(OCCOCCOCCOC(=O)c1ccccc1)c1ccccc1 | inactive | –
8 | CCCC(=O)OCCC(C)CCC=C(C)C (stereo not given) | inactive | –
9 | CCCCCC[C@@H](O)C/C=C\CCCCCCCC(=O)OCC(O)CO (stereo not given in full) | inactive | –
10 | COC(=O)CC(=O)OC | inactive | –
11 | CCC(C)N (stereo not given) | inactive | –
12 | Clc1ccc2c(Cl)ccnc2c1 | inactive | –
13 | CCOC(=O)c1c(N)sc2c1CCN(Cc1ccccc1)C2 | 12.3 µM (active) | –
14 | Cc1ccc(C(=O)c2ccc(CC(=O)O)n2C)cc1 | inactive | –
15 | C=CC(=O)CC | inactive | –
16 | NCCNCCN | inactive | –
17 | O=C1CC2CC1C1CCCC21 (stereo not given) | inactive | –
18 | C[C@](N)(Cc1ccc(O)cc1)C(=O)O | – | 3.21% [at 10.5 µM] (inactive)
19 | O=C(O)c1ccc(-n2nc(-c3ccccc3O)nc2-c2ccccc2O)cc1 | inactive | –
20 | CCCCN1C(=O)c2ccccc2C1=O | inactive | –

Row | Structure (SMILES) | Potency | activity change, negative = inhibition
21 | CC(=O)OC/C=C(C)/C=C/C=C(C)/C=C/C1=C(C)CCCC1(C)C | inactive | –
22 | CC(N)C12CC3CC(CC(C3)C1)C2 (stereo not given) | inactive | –
23 | CCCCOC(=O)CCC(C)=O | inactive | –
24 | CC(=O)Nc1ccc(C)c(Cl)c1 | inactive | –
25 | Nc1nc(=S)c2[nH]cnc2[nH]1 | inactive | –
26 | CCCCOC(=O)CC(CC(=O)OCCCC)(OC(C)=O)C(=O)OCCCC | inactive | –
27 | CC(=O)NCCO | inactive | –
28 | CNC(=O)c1cc(Oc2ccc(NC(=O)Nc3ccc(Cl)c(C(F)(F)F)c3)cc2)ccn1 | inactive | –
29 | CC(=O)N[C@@H](CCC(N)=O)C(=O)O | inactive | –
30 | CC(C)=CCl | 22.7 µM (active) and inactive | –
31 | CCCCCCCCCCOC(C)=O | inactive | –
32 | CC(C)OC(=O)CCC(=O)OC(C)C | inactive | –
33 | c1ccc(Cc2ccccc2)cc1 | inactive | –
34 | CCCC/C=C/C=C\C=O | inactive | –
35 | COc1cccc2sc(N)nc12 | inactive | –
36 | CC(C)=CC(C)(C)C | inactive | –
37 | OC[C@H](Cc1cccc(O)c1)[C@H](CO)Cc1cccc(O)c1 | inactive | –
38 | Cc1oc(-c2ccccc2)nc1CCC(=O)c1ccc(CC2SC(=O)NC2=O)cc1 (stereo not given) | inactive | –
39 | O=C(O)CCS | inactive | –
40 | Cc1ccc(S(=O)(=O)O)c(C)c1 | inactive | –
